We go through 17 molecules from PubChem BioAssay AID651551 (Sanford-Burnham Center for Chemical Genomics, 2012).

The target of this test is PEG-3 (UniProt Q6IN02). Briefly: GAPDH versus PEG-3 reporter suppression – cell-based, luminescence, counter-screen for PEG-3 promoter inhibitor project, SAR follow-up (AID 651551). The settings on record: HeLa PEG-Prom / GAPDH luciferase reporter, 6 or 24 h, run 2, 24 h; at 99 µM (top of the series). In general terms: Counterscreens check selectivity or assay interference.
With `COc1ccc(-n2nc(C(=O)NCC(=O)Nc3ccc(OC)c(OC)c3)c3ccccc3c2=O)cc1`, the inhibition % (higher = more inhibition) came to 35.2%. The figure for `COc1ccccc1Nc1nc(-c2sc(NC(=O)c3ccco3)nc2C)cs1` is 10%; for `CCCn1nc(C(=O)Nc2nc3ccccc3s2)c2ccccc2c1=O` it is 18.4%; for `CCCn1nc(C(=O)Nc2nc(-c3ccccn3)cs2)c2ccccc2c1=O` it is 44.6%.

Turning to `COc1ccc(-n2nc(C(=O)NCC(=O)Nc3cccc(OC)c3)c3ccccc3c2=O)cc1`, the inhibition % (higher = more inhibition) stood at 21.2%. As for `O=C(Nc1nccs1)c1nn(-c2ccccc2)c(=O)c2ccccc12`, the figure is 49.2%; as for `Cc1cc(NC(=O)c2ccccc2)n(-c2nc3ccccc3[nH]2)n1`, -13.6%; as for `Cc1cc(NC(=O)c2ccccc2)n(-c2nc3ccccc3n2C)n1`, 12.8%. The figure for `Cc1cc(NC(=O)c2ccccc2C(F)(F)F)n(-c2nc3ccccc3[nH]2)n1` is 91.9%. As for `Cc1ccc(Cl)cc1Nc1nc(-c2sc(NC(=O)c3ccco3)nc2C)cs1`, the figure is 1.6%. In the case of `O=C(Nc1nc2ccccc2s1)c1nn(-c2ccccc2)c(=O)c2ccccc12`, the inhibition % (higher = more inhibition) was -4.01%.

As for `Cc1nc(NC(=O)c2ccccc2)sc1-c1csc(Nc2cccc(Cl)c2C)n1`, the inhibition % (higher = more inhibition) is -15.2%.

`COc1ccc(Cl)cc1Nc1nc(-c2sc(NC(=O)c3ccccc3)nc2C)cs1`: the inhibition % (higher = more inhibition) worked out at 76.3%. As for `Cc1nc(NC(=O)c2ccccc2)sc1-c1csc(Nc2ccccc2)n1`, the figure is 63.3%; as for `CCn1nc(C(=O)Nc2nc(-c3ccccn3)cs2)c2ccccc2c1=O`, 53.3%; as for `Cc1cc(NC(=O)c2ccccc2C)n(-c2nc3ccccc3[nH]2)n1`, 11.5%.

As to `COc1ccc(-n2nc(C(=O)NCC(=O)Nc3cc(OC)c(OC)c(OC)c3)c3ccccc3c2=O)cc1OC`, the inhibition % (higher = more inhibition) worked out at 40.8%.
